Compounds without any hit were thinned out: in the full panel of roughly 83,000, 20% have a hit.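 Activity criterion: percent growth below 10, measured after cells in 96-well plates were exposed to a single compound concentration for 48 hours.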 A number with no mark means an inactive call. Activity calls are given as the source filed them.

Test systems include HCT-15 colon; HT29 colon; SNB-19 CNS; U251 CNS; PC-3 prostate; SK-MEL-5 melanoma; UACC-62 melanoma; LOX IMVI melanoma; SK-MEL-28 melanoma; SK-MEL-2 melanoma; EKVX NSCLC; SN12C renal; UO-31 renal; TK-10 renal; ACHN renal; CAKI-1 renal; A498 renal; CCRF-CEM leukemia; MOLT-4 leukemia.
Experiment in all cases: NCI-60 one-dose screen, 48 h (100 = growth as untreated, 0 = no growth, -100 = all killed)
Holding throughout (conditions): 10 µM

For the compound `COC1=C[C@]23CCC(=O)N2CCc2cc4c(cc2[C@@H]3[C@@H]1OC(=O)CCCC(C)C)OCO4`, the growth in the experiment with HCT-15 colon is 23.1%; with HT29 colon, 32.2%; with SNB-19 CNS, 28%; in the experiment on U251 CNS, 43.3%; in the experiment with PC-3 prostate, 42.5%; in the experiment on SK-MEL-5 melanoma, 25.9%. In addition, the growth is 61% in the experiment with UACC-62 melanoma; 7.89% (active) with LOX IMVI melanoma; 64.4% with SK-MEL-28 melanoma; 101% in the experiment with SK-MEL-2 melanoma; 80.4% in the experiment with EKVX NSCLC; 104% in the experiment with SN12C renal. Further, the growth is 36.3% in the experiment with UO-31 renal; 66.1% in the experiment with TK-10 renal; 32.1% with ACHN renal; 48% with CAKI-1 renal; 25% in the experiment with A498 renal; 59.7% in the experiment with CCRF-CEM leukemia. The growth in the experiment with MOLT-4 leukemia was 9.63% (active).

Take `O=S(=O)(Nc1ncccn1)c1ccc(-n2c(-c3ccc(Br)cc3)nc(-c3ccccc3)c2-c2ccccc2)cc1`: the growth in the experiment on HCT-15 colon was 22.5%; in the experiment with HT29 colon it was 41.8%; in the experiment on SNB-19 CNS, 23.3%; in the experiment on PC-3 prostate it was 22.3%; in the experiment on SK-MEL-5 melanoma, 25.3%; in the experiment with UACC-62 melanoma, 34.3%. Further, the growth in the experiment on LOX IMVI melanoma is 32.2%; in the experiment with SK-MEL-28 melanoma, 29.3%; in the experiment on SK-MEL-2 melanoma it was 56.8%; with EKVX NSCLC it was 16.1%; in the experiment with SN12C renal, 35.9%; in the experiment on UO-31 renal, 20.1%. Moreover, the growth is 56.7% with TK-10 renal; 38.5% with ACHN renal; 23.7% in the experiment with CAKI-1 renal; -1.34% (active) in the experiment with A498 renal; 18.6% with CCRF-CEM leukemia; 22.4% in the experiment with MOLT-4 leukemia.

`CC(=O)NNc1ccc2nnc(-c3ccc(Br)cc3)n2n1`: the growth in the experiment with HCT-15 colon was 93.8%; in the experiment on HT29 colon, 103%; in the experiment on SNB-19 CNS, 92%; in the experiment on U251 CNS it was 93.3%; in the experiment with PC-3 prostate it was 93.6%; with SK-MEL-5 melanoma, 95.4%. Moreover, the growth in the experiment on UACC-62 melanoma was 87.9%; in the experiment with LOX IMVI melanoma, 100%; in the experiment with SK-MEL-28 melanoma, 106%; in the experiment with SK-MEL-2 melanoma it was 104%; in the experiment on EKVX NSCLC, 81.7%; in the experiment with SN12C renal, 105%. In addition, the growth is 82.1% with UO-31 renal; 103% in the experiment with TK-10 renal; 101% in the experiment on ACHN renal; 90.3% with CAKI-1 renal; 83.4% in the experiment on A498 renal; 40.1% in the experiment with CCRF-CEM leukemia. Besides, the growth with MOLT-4 leukemia was 92.3%.

`COc1ccc(C2N(c3ccc(Br)cc3)N=C(C(C)=O)N2[C@H]2[C@H](OC(C)=O)O[C@H](COC(C)=O)[C@@H](OC(C)=O)[C@@H]2OC(C)=O)cc1` (some centres undefined): the growth with HCT-15 colon is 61.4%; with HT29 colon, 75.2%; in the experiment on SNB-19 CNS, 78.2%; with U251 CNS, 74.8%; in the experiment with PC-3 prostate, 43.2%; in the experiment with SK-MEL-5 melanoma it was 77.7%. Moreover, the growth in the experiment on UACC-62 melanoma is 56.9%; in the experiment on LOX IMVI melanoma, 71.1%; in the experiment on SK-MEL-28 melanoma it was 86.4%; in the experiment with SK-MEL-2 melanoma it was 77.9%; with EKVX NSCLC, 59.4%; in the experiment with UO-31 renal, 44.5%. Further, the growth in the experiment on TK-10 renal is 68.9%; in the experiment with ACHN renal it was 61.1%; in the experiment on CAKI-1 renal it was 70.8%; in the experiment with A498 renal, 61.3%; in the experiment with CCRF-CEM leukemia, 78.8%; with MOLT-4 leukemia, 54.6%.

Take `O=C1Nc2ccc(Cl)cc2/C1=C/c1ccc(OCc2ccc(Br)cc2F)cc1`: the growth in the experiment on HCT-15 colon is 45.7%; with HT29 colon, 40.5%; in the experiment on SNB-19 CNS it was 23%; with U251 CNS it was -5.75% (active); with PC-3 prostate, 41.4%; with SK-MEL-5 melanoma, 32.6%. The growth in the experiment on UACC-62 melanoma was 32.5%; in the experiment on LOX IMVI melanoma, 7.62% (active); in the experiment on SK-MEL-28 melanoma it was 63.7%; in the experiment on SK-MEL-2 melanoma, 80%; in the experiment with EKVX NSCLC, 41%; in the experiment on SN12C renal it was 34.2%. Further, the growth in the experiment with TK-10 renal was 18.6%; in the experiment on ACHN renal, 3.32% (active); with CAKI-1 renal, 28.9%; in the experiment with A498 renal, 4.76% (active); in the experiment with CCRF-CEM leukemia, 43.1%; in the experiment with MOLT-4 leukemia it was 63.5%.

Take `COc1ccc(CCN2C(=O)/C(=C/c3csc(C#N)n3)SC2=S)cc1`: the growth in the experiment on HCT-15 colon was -51.7% (active); in the experiment on HT29 colon, -49.4% (active); with SNB-19 CNS, 72.2%; in the experiment on U251 CNS it was 21.4%; in the experiment with PC-3 prostate, 32.8%; in the experiment on SK-MEL-5 melanoma, 36.6%. Further, the growth is -26.6% (active) in the experiment with UACC-62 melanoma; -78.5% (active) with LOX IMVI melanoma; -10.9% (active) with SK-MEL-28 melanoma; -0.186% (active) in the experiment on SK-MEL-2 melanoma; 20% in the experiment on EKVX NSCLC; -38.2% (active) with SN12C renal. Further, the growth with UO-31 renal was -43.9% (active); in the experiment on TK-10 renal, 13.3%; with ACHN renal it was 4.4% (active); with CAKI-1 renal it was -0.602% (active); in the experiment with A498 renal, 61.4%; in the experiment on MOLT-4 leukemia, -11.2% (active).

`Cc1ccc(-c2ccc(SCC(=O)Nc3ccc(Cl)c(C(F)(F)F)c3)nn2)cc1`: the growth with HCT-15 colon is 14.9%; in the experiment on HT29 colon it was -19.7% (active); with SNB-19 CNS, 23.2%; in the experiment with U251 CNS, 16.5%; with PC-3 prostate, 28.7%; in the experiment on SK-MEL-5 melanoma it was 18.9%. Also, the growth with UACC-62 melanoma was 15.5%; with LOX IMVI melanoma, 33.9%; with SK-MEL-28 melanoma, 57.6%; in the experiment on SK-MEL-2 melanoma, 12.8%; in the experiment on EKVX NSCLC it was 36.7%; in the experiment with SN12C renal, 35.2%. For the same compound, the growth in the experiment with TK-10 renal is 59.8%; in the experiment on ACHN renal, 43.4%; in the experiment with CAKI-1 renal, 41.7%; in the experiment with A498 renal, 80.3%; with CCRF-CEM leukemia it was 19.8%; with MOLT-4 leukemia, 8.91% (active).

Consider `COc1cc(/C=C/C(=O)c2ccc(S(=O)(=O)NCCNc3nc(Nc4ccc(F)cc4)nc(N(C)C)n3)cc2)cc(OC)c1OC`, for which the growth in the experiment with HCT-15 colon is -65.9% (active); with HT29 colon, -56.7% (active); in the experiment with SNB-19 CNS, 15.6%; in the experiment with PC-3 prostate, 9.45% (active); in the experiment with SK-MEL-5 melanoma it was 32.4%; in the experiment with UACC-62 melanoma, 34.2%. The growth in the experiment with LOX IMVI melanoma was -100% (active); in the experiment on SK-MEL-28 melanoma it was 18%; in the experiment on SK-MEL-2 melanoma, 98.4%; with EKVX NSCLC, 48.4%; with SN12C renal, -32.1% (active); in the experiment with UO-31 renal, 40.2%. Moreover, the growth was 66.3% with TK-10 renal; -49% (active) in the experiment on ACHN renal; 20.1% in the experiment with CAKI-1 renal; 81.3% with A498 renal; 8.16% (active) with CCRF-CEM leukemia; 8.5% (active) with MOLT-4 leukemia.

Take `O=c1c2ccccc2nc(COc2ccccc2)n1/N=C/c1ccc(N2CCOCC2)cc1`: the growth is 80.8% with HCT-15 colon; 93.8% in the experiment with HT29 colon; 3.55% (active) in the experiment on SNB-19 CNS; 51.5% in the experiment with U251 CNS; 75.6% with PC-3 prostate; 82% in the experiment with SK-MEL-5 melanoma. Also, the growth was 69.4% in the experiment with UACC-62 melanoma; 69.6% in the experiment with LOX IMVI melanoma; 83.3% in the experiment with SK-MEL-28 melanoma; 70.4% in the experiment on SK-MEL-2 melanoma; 69.7% with EKVX NSCLC; 68% with SN12C renal. The growth was 81.6% in the experiment with TK-10 renal; 60.6% in the experiment on ACHN renal; 51.9% in the experiment on CAKI-1 renal; 78.2% in the experiment with A498 renal; 97.7% in the experiment with CCRF-CEM leukemia; 117% in the experiment with MOLT-4 leukemia.
